From PubChem BioAssay AID2284349 (EPA ToxCast) come the findings set out here.

Records with an inconclusive call do not appear. Activity calls are given as the source filed them. Rule for the calls: active = hit-call score of the fitted dose curve at least 0.9, where 1 is the maximum; inconclusive = response in the unintended direction; inactive = score below 0.9.

For the test, the target named is frog Peroxisome Proliferator-activated Receptor-gamma (PPARg), pparg (gene 397769) (UniProt P37234). Description: ATG_frPPARg_EcoTox2: Attagene TRANS-FACTORIAL EcoTox-2 HepG2 Assay for frog Peroxisome Proliferator-activated Receptor-gamma (PPARg). Here is the method:
ATG_EcoTox2 is a cell-based, multiplexed assay created by modifying the existing Attagene TRANS-FACTORIAL system to include a panel of nuclear receptors from some or all the following species: human (Homo sapiens), african clawed frog (Xenopus laevis), rainbow trout (Oncorhynchus mykiss), japanese medaka (Oryzias latipes), and zebrafish (Danio rerio). The ECOTOX2-FACTORIAL format uses HepG2, a human liver cell line, with measurements taken at 24 hours after chemical dosing in a 24-well plate. ATG_frPPARg_EcoTox2 is one of 29 assay components calculated in the ATG_EcoTox2 assay. It is designed to make measurements of mRNA induction, a form of inducible reporter, as detected with fluorescence intensity signals by Reverse transcription polymerase chain reaction (RT-PCR) and Capillary electrophoresis technology.The assay endpoint ATG_frPPARg_EcoTox2 was analyzed in the positive analysis fitting direction relative to DMSO as the negative control and baseline of activity. Using a type of inducible reporter, measures of mRNA for gain-of-signal activity can be used to understand the reporter gene at the transcription factor-level as they relate to the gene PPARg. Furthermore, this assay endpoint can be referred to as a primary readout, because this assay has produced multiple assay endpoints where this one serves a reporter gene function. […]

Sequence of frog Peroxisome Proliferator-activated Receptor-gamma (PPARg), pparg (gene 397769) (P37234 whole entry, looked up): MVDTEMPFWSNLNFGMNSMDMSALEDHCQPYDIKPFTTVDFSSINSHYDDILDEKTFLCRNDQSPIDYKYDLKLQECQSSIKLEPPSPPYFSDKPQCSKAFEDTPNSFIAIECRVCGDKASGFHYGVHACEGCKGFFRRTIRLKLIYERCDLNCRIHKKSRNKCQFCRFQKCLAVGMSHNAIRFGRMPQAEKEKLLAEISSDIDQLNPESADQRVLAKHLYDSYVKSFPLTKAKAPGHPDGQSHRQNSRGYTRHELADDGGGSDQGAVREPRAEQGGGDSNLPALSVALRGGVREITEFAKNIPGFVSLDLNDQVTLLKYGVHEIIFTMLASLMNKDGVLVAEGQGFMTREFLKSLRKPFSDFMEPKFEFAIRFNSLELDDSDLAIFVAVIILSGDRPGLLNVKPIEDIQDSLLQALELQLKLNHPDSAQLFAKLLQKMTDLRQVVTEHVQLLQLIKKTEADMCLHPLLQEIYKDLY

In the case of `CCCCOCN(C(=O)CCl)c1c(CC)cccc1CC`, the result was inactive.
Take `O=S(=O)(O)C(F)(F)C(F)(F)C(F)(F)C(F)(F)C(F)(F)C(F)(F)F`: the call was inactive.
